# FUS yeast rescue = rescues growth of FUS-expressing yeast; S. cerevisiae FUS-expressing, growth rescue, OD600, 24 h; Potency, µM (highest dose often 76.6 µM), most hits filed as activators; 390,000 tested, 0.24% active;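 also: plate controls were DMSO vehicle for no effect and reference control for full effect; nearly all actives have a fitted effect of over 55% in size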
#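 Restored growth of FUS-toxic S. cerevisiae, read as 600 nm absorbance after 24 h at 30C in galactose medium (starting OD 0.005). Controls CP55940 and DMSO.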
# MmCpn inh = inhibitors of Methanococcus maripaludis chaperonin TRiC (MmCpn) | purified Mm-Cpn ATPase, ADP Transcreener TR-FRET | AID 504842 | 330,000 tested, 0.031% active | Potency, µM (highest dose often 76.9 µM), inactives show at the highest dose activity, negative = inhibition, most hits filed as inhibitors; also: % is scaled to controls: 0 for no effect and ±100 for the full control effect; nearly all actives have a fitted effect of over 80% in size
#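 Compound-treated chaperonin, 25 nM final, turns over 10 uM ATP at 37°C for 30 min following a 10 min preincubation; ADP generated competes with ADP-d2 for Eu-cryptate antibody, lowering FRET.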
# ClpP mod = qHTS Assay for Activators of ClpP | purified B. subtilis ClpP, FRET peptide cleavage, 20 min | 340,000 tested, 1.9% active | Potency, µM (top dose mostly 57.5 µM), without a hit: at the highest dose activity change, negative = active; active = well fitted falling curve with a large enough effect; inconclusive = small, poorly fitted or top-dose-only effect; inactive = no such curve, though single readings can be large or run the other way; also: the source files actives as falling curves though it sought activators and does not explain the sign; nearly all actives have a fitted effect of over 65% in size
# Target sequence (P80244 whole entry, looked up): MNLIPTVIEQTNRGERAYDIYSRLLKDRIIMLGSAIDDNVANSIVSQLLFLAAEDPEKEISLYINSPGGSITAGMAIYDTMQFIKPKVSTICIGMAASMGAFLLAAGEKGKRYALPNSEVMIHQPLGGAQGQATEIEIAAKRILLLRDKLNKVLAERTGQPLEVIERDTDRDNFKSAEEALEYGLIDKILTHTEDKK
#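 ClpP 10 microg/mL final, pH 8 Tris/KCl buffer with BSA, glycerol, Tween-20; compound pinned in; FRET-FV substrate; RT 20 min; Ex320/Em430; ΔFRET vs ADEP 5.8 microM, DMSO, no enzyme.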
# aSyn yeast inh = rescues yeast growth from alpha-synuclein toxicity. Yeast expressing alpha-synuclein, growth rescue, BacTiter-Glo, 24 h. Potency, µM (highest dose often 46.1 µM), for inactives: at the top dose growth rescue (activation), most hits filed as activators. 370,000 tested, 0.14% active; also: % of control where 0% means no effect; nearly all actives have a fitted effect of over 65% in size
#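 Readout is rescue of growth in alpha-synuclein-expressing yeast, so inhibitors of toxicity appear as activators. Growth after 24 hr at 30 deg C in galactose medium is quantified by luminescence.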
# TDP-43 yeast inh = TDP-43 toxicity inhibition in yeast; TDP-43 expressing yeast growth rescue, BacTiter-Glo, 24 h; Potency, µM (titrated, usually from 46.1 µM), for the others: top-dose growth rescue (activation), hits mostly activators; 410,000 tested, 1.8% active; AID 652104; also: % of control where 0% means no effect; nearly all actives have a fitted effect of over 50% in size
#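 Readout is BacTiter-Glo luminescence of cell growth, so inhibitors register as activators. TDP-43-expressing yeast at OD600=0.02 in galactose medium, after raffinose pregrowth to mid-log, were incubated with compound for 24 hr at 30 deg C.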
# Abeta rescue = A-beta toxicity reversal in yeast; yeast expressing A-beta42, growth rescue, OD600, 48 h; response scale: 0% DMSO, 100% iron-clioquinol control; Potency, µM (highest dose often 46.1 µM), actives largely listed as activators; 410,000 tested, 0.063% active; AID 1347071; also: nearly all actives have a fitted effect of over 55% in size
#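 Yeast A-beta toxicity model in growth medium with pinned compounds, 48 h at 30 C; growth read as absorbance at 600 nm. Normalized to FeCl3/clioquinol equimolar mix (positive) and DMSO (negative).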
# * hit, by the source's call; i = inactive; ? = inconclusive; . = not tested or not shown; [ ] = dose if it differs, or a comment. A selection: hits, their analogues and other compounds. The true share with any hit is near 3.6%. Unless noted, calls follow the shape of the dose curve; as a rule, active = well fitted curve in the direction sought with a large enough effect; inconclusive = small, poorly fitted or top-dose-only effect, or another doubt; inactive = no such curve, though single readings can be large; an effect the other way counts as inactive or inconclusive. Potency is read from the fitted curve at half-maximal effect.
SMILES,FUS yeast rescue,MmCpn inh,ClpP mod,aSyn yeast inh,TDP-43 yeast inh,Abeta rescue
O=C(NCCc1ccccc1)c1ccccc1NS(=O)(=O)N1CCCC1,i,0%,14µM*,4%,-10%,i
COc1ccc(/C=C(/C(=O)Nc2ccccc2C(=O)N2CCCC2)c2ccccc2)cc1,i,1%,1%,-10%,?,i
COc1ccc(-c2c3c(nc4sc5c(=O)[nH]c(C)nc5c24)CCC3)cc1,i,-20%,28µM*,5%,15%,i
O=C(Cn1c(=O)n(Cc2ccco2)c(=O)c2oc3ccccc3c21)Nc1ccc(F)c(Cl)c1,i,.,?,.,13%,i
Cc1ccc(C(=O)C2CCN(C(=O)c3ccc(C)cc3)CC2)cc1,i,0%,-2%,-7%,15%,i
CCCCCn1c(=O)c2ccccc2n2c(=S)[nH]nc12,i,-1%,8%,9%,11µM*,i
CCc1ccc2oc(-c3cc(N=Cc4cccc(OC)c4O)ccc3O)nc2c1,i,-1%,-1%,0%,16µM*,i
CCCCCCOc1ccc(/C=C/C(=O)Nc2sc3c(c2C(=O)OC)CCC3)cc1OC,i,.,-8%,.,18µM*,i
CN(Cc1ccccc1)S(=O)(=O)c1nnc(NC(=O)c2ccccc2Cl)s1,i,.,0%,.,-2%,i
COc1ccc(C(C)(C)C)cc1NC(=O)COC(=O)c1ccc([N+](=O)[O-])o1,i,3%,0%,-73%,-93%,i
O=C(COc1ccc(F)cc1)Nc1cc(S(=O)(=O)N2CCCCC2)ccc1N1CCCCC1,?,-2%,16µM*,1%,-14%,i
CCOC(=O)c1[nH]c2ccc(F)cc2c1NC(=O)CN1CCc2cc(OC)c(OC)cc2C1,.,0%,.,.,.,.
O=C(Oc1ccccc1/C=C\C(=O)c1cc2ccccc2o1)c1ccccc1,.,-6%,1%,28%,22µM*,i
COc1cc(C(C)=O)ccc1OCC(=O)c1cc(C)n(C2CC2)c1C,i,0%,2%,5%,25µM*,i
CCC(C)(C)NC(=O)C1CCN(c2nc(C)cc(C)n2)CC1,i,-1%,14µM*,0%,-6%,i
O=C(OCc1csc(-c2ccccc2)n1)c1ccc(O)cc1,i,-3%,.,-8%,10µM*,i
CCOC(=O)c1ccc(N2CCN(c3ccccc3OC)CC2)c(NC(=O)Nc2ccc(CC)cc2)c1,i,.,1%,.,-25%,i
COc1cc(NS(=O)(=O)c2ccc(C)cc2)c2ncccc2c1,i,2%,-7%,?,11µM*,i
CC(C)(C)C1CCC(C(=O)OCC(=O)c2ccc[nH]2)CC1 (stereo not drawn),i,0%,-2%,4%,18µM*,i
CCCCC1OC23CCCCC2C(C#N)(C#N)C1(C#N)C(=N)O3 (stereo not drawn),i,1%,-85%,1%,0%,i
CCC(C(=O)NCc1ccccc1Cl)n1nc(C)c2sc3ccccc3c2c1=O (stereo not drawn),i,.,-7%,.,17%,i
CCOC(=O)c1c(NC(=O)COc2ccc(Cl)cc2C)sc(C(C)=O)c1C,i,.,1%,.,0%,i
Cc1ccc(-n2nnnc2-c2cnoc2-c2cccc(F)c2)cc1,i,-9%,-4%,6%,14µM*,i
Cc1ccc(-c2[nH]c(-c3ccc(Cl)cc3)nc2SCC(=O)NCC2CCCO2)cc1 (stereo not drawn),i,0%,4%,0%,15%,i
COc1ccc(CN2C(=O)N(c3ccc(C)cc3)C(=O)C2CC(=O)Nc2ccccc2)cc1OC (stereo not drawn),i,.,1%,.,0%,i
